Assay results reported in PubChem BioAssay (Tox21).
Inconclusive results are not listed. Calls of active or inactive are those of the source. Unless noted, the call rests on the fitted dose curve; in most records, active means well fitted curve in the direction sought with a large enough effect in the repeat runs; inconclusive means weak or mixed curves; inactive means no such curve, though single readings can be large; an effect the other way counts as inactive or inconclusive.

Key:
[1] = target: Retinoic acid receptor RXR-alpha (Homo sapiens) (UniProt P19793); experiment: qHTS assay to identify small molecule agonists of the RXR signaling pathway (AID 1159527; calls by dose curve; further: nearly all actives have a fitted effect of over 35% in size)
How it was run: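 16 hr incubation of compound-treated RXR-alpha-UAS-bla HEK 293T cells (2% charcoal-stripped FBS, 37 C) preceded a 2 hr room-temperature LiveBLAzer FRET substrate step and blue/green fluorescence measurement.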

[2] = qHTS assay to identify small molecule agonists of the RXR signaling pathway - cell viability counter screen (AID 1159529);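 further: HEK 293T cells carrying an RXR-alpha UAS beta-lactamase reporter; series mostly up to about 77 µM; nearly all actives have a fitted effect of over 50% in size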
How it was run: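 In this parallel viability measure, GeneBLAzer RXR-alpha HEK 293T cells (2% charcoal-stripped FBS) were given a 5 hr preincubation, treated with compounds 16 hr at 37 C, and read by CellTiter-Glo luminescence.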

[3] = qHTS assay to identify small molecule antagonists of the retinoid acid receptor (RAR) signaling pathway - cell viability counter screen (AID 1159551); further: nearly all actives have a fitted effect of over 35% in size
How it was run: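 Following overnight attachment, C3RL4 reporter cells received DMSO-dissolved compounds and then retinol (1 uM final). Six hours later at 37 C, ATP content was measured by CellTiter-Glo luminescence.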

[4] = qHTS assay to identify small molecule antagonists of the retinoic acid receptor (RAR) signaling pathway (AID 1159552; further: nearly all actives have a fitted effect of over 50% in size)
How it was run: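 C3RL4 RARE-luc cells, overnight plating; retinol 1 uM final added right after compound; 6 hr 37 C; luciferase read at 30 min RT.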

[5] = qHTS assay to identify small molecule agonists of the retinoic acid receptor (RAR) signaling pathway (AID 1159553); further: potency means the concentration at half of the fitted maximal effect
How it was run: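 Cell line C3RL4, RARE luciferase reporter. Treatment: compounds in DMSO, 6 hr, 37 C, 5% CO2, after overnight plating. Detection: luminescence, 30 min RT after reagent.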

[6] = qHTS assay to identify small molecule antagonists of the estrogen related receptor (ERR) signaling pathway from Tox21 library - cell viability counter screen (AID 1224834); further: nearly all actives have a fitted effect of over 30% in size
How it was run: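 Viability readout (CellTiter-Fluor fluorescence, 30 min at 37 C) multiplexed with the ERR assay; cells treated 17.5 h at 37 C with compounds delivered in DMSO.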

[7] = target: Luciferin 4-monooxygenase (Photinus pyralis) (UniProt P08659); experiment: qHTS assay to identify small molecule inhibitors of firefly luciferase (AID 1224835); further: nearly all actives have a fitted effect of over 25% in size; further: potency means the concentration at half of the fitted maximal effect
How it was run: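 Quantitative HTS format; KM concentrations of both substrates. Purified P. pyralis FLuc activity quantified from luminescence images.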

[8] = qHTS assay to identify small molecule agonists of the constitutive androstane receptor (CAR) signaling pathway - cell viability counter screen (AID 1224836); further: series mostly up to about 92 µM; nearly all actives have a fitted effect of over 45% in size
How it was run: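 Using CellTiter-Fluor, viability of HepG2 cells harbouring hCAR and CYP2B6-2.2kb was measured following 23 h incubation with a 15-concentration compound series plus PK11195 (0.75 uM final).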

[9] = qHTS assay to identify small molecule antagonists of the constitutive androstane receptor (CAR) signaling pathway - cell viability counter screen (AID 1224837); further: series mostly up to about 92 µM; nearly all actives have a fitted effect of over 45% in size
How it was run: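 Fluorescence from CellTiter-Fluor served as the viability signal. Human hepatoma HepG2 cells stably bearing hCAR and CYP2B6-2.2kb received compound plus CITCO (50 nM final) for 23 hr.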

[10] = qHTS assay to identify small molecule antagonists of the estrogen related receptor signaling pathway with the pleiotropic PPARgamma coactivator (PGC) from Tox21 10K library - cell viability counter screen (AID 1224840; active means well fitted cell-killing curve with a large enough effect in the repeat runs, not every such curve was filed as active; further: nearly all actives have a fitted effect of over 40% in size)
How it was run: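 Compounds in DMSO, alongside positive and negative controls, were pinned onto PGC/ERR cells (2,000 per well). Exposure lasted 17.5 hours at 37 C, followed by a 30-minute CellTiter-Fluor incubation and fluorescence reading.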

[11] = target: Nuclear receptor subfamily 1 group I member 3 (Homo sapiens) (UniProt Q14994); experiment: qHTS assay to identify small molecule antagonists of the constitutive androstane receptor (CAR) signaling pathway (AID 1224838);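 further: HepG2 cells stably expressing hCAR with CYP2B6 luciferase reporter stimulated by CITCO; nearly all actives have a fitted effect of over 40% in size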
How it was run: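 Quantitative HTS in double-stable HepG2-CYP2B6-hCAR cells. After 4 h plating, cells get compound (15 concentrations) and CITCO at 50 nM final, incubate 24 h at 37 C, then ONE-Glo luminescence is read.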

[12] = target: Nuclear receptor subfamily 1 group I member 3 (Homo sapiens) (UniProt Q14994); experiment: qHTS assay to identify small molecule agonists of the constitutive androstane receptor (CAR) signaling pathway (AID 1224839); further: nearly all actives have a fitted effect of over 15% in size; further: potency means the concentration at half of the fitted maximal effect
How it was run: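 Double-stable HepG2 cells (hCAR, CYP2B6-2.2kb) seeded 4 h before compound addition. Exposure 24 h with 0.75 uM PK11195 final. Luciferase detected by ONE-Glo.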

[13] = qHTS assay to identify small molecule antagonists of the estrogen related receptor signaling pathway with the pleiotropic PPARgamma coactivator (PGC) from Tox21 10K library (AID 1224841; call rule not given here; further: series mostly up to about 92 µM; actives are mostly falling curves and most rising ones were filed inactive; nearly all actives have a fitted effect of over 50% in size)
How it was run: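 Compound exposure ran 18 hours at 37 C in PGC/ERR cells (2,000/well) that had first rested 6 hours in a 37 C/5% CO2 incubator. Luciferase activity was then detected with One-Glo after a 30-minute room-temperature step.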

[14] = qHTS assay to identify small molecule agonists of the estrogen related receptor signaling pathway with the pleiotropic PPARgamma coactivator (PGC) from Tox21 10K library (AID 1224842); further: nearly all actives have a fitted effect of over 15% in size
How it was run: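 PGC/ERR reporter cells (NTP line) were seeded 2,000 per well, rested 6 h at 37 C/5% CO2, then pin-dosed with compounds in DMSO for 18 h at 37 C; luciferase read by One-Glo luminescence after 30 min at room temperature.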

[15] = qHTS assay to identify small molecule antagonists of the estrogen related receptor (ERR) signaling pathway - cell viability counter screen (AID 1224818);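 further: series mostly up to about 46 µM; viability measured after 17.5 h of compound exposure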
How it was run: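 Here, ERR cells are plated at 2,000 cells per well, allowed 6 h to attach, and treated with compounds in DMSO for 17.5 h at 37 C. CellTiter-Fluor is then added and fluorescence read after 30 min.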

[16] = qHTS assay to identify small molecule antagonists of the estrogen related receptor signaling pathway with the pleiotropic PPARgamma coactivator (PGC) cell viability counter screen (AID 1224822;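 further: series mostly up to about 46 µM; viability read after 17.5 h compound exposure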)
How it was run: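 qHTS format, DMSO compound stocks pin-transferred onto PGC/ERR cells 6 h after plating; 17.5 h exposure at 37 C, then CellTiter-Fluor fluorescence.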

Measured: Potency

Sequence of Luciferin 4-monooxygenase (Photinus pyralis) (P08659 whole entry, looked up): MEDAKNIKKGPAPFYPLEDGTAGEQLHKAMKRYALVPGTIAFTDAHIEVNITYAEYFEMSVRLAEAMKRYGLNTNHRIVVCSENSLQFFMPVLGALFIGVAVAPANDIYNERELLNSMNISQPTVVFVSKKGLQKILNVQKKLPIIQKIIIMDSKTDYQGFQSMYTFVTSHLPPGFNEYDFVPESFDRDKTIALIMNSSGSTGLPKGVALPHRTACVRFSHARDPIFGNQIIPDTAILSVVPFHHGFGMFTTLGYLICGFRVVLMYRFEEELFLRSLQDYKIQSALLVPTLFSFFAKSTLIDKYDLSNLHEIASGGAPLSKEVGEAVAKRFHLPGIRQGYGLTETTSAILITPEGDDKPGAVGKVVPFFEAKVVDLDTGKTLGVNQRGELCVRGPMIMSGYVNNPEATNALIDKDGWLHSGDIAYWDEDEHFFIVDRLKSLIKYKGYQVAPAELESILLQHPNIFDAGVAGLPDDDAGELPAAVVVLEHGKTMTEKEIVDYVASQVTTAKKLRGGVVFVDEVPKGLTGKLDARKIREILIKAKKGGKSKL
Sequence of Retinoic acid receptor RXR-alpha (Homo sapiens) (P19793 whole entry, looked up): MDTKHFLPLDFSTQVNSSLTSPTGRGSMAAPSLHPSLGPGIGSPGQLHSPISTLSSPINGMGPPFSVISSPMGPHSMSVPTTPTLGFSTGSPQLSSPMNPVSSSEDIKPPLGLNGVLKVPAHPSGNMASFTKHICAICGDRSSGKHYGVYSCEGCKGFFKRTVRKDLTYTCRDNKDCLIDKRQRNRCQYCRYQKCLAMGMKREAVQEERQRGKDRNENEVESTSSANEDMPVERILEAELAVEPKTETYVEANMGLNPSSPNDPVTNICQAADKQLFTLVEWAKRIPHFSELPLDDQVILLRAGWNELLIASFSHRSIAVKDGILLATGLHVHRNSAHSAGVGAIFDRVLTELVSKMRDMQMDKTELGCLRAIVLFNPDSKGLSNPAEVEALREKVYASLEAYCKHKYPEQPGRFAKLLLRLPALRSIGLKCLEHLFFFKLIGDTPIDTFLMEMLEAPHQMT
Sequence of Nuclear receptor subfamily 1 group I member 3 (Homo sapiens) (Q14994 whole entry, looked up): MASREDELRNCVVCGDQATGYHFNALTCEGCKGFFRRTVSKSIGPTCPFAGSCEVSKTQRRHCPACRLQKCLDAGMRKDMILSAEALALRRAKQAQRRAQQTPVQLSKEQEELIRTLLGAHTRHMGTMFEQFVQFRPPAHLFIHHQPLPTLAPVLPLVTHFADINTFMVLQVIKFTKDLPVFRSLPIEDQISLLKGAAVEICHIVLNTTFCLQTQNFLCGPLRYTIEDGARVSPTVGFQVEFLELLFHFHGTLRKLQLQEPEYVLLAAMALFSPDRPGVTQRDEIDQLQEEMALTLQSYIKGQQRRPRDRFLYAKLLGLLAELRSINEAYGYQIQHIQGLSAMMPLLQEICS

Cc1cccc(C)c1NC(=O)CN1CCCC1
not listed: [11] | [12] | [13] | [14] | [15] | [16]
inactive: all other assays above

CS(C)=O
inactive: [2] | [3] | [4] | [5] | [6] | [7] | [8]

CC(COc1ccccc1)NC(C)C(O)c1ccc(O)cc1 (configuration not stated)
not listed: [15] | [16]
inactive: all other assays above

Cc1c(Cl)cccc1[N+](=O)[O-]
inactive: [2] | [3] | [4] | [5] | [6] | [7] | [8] | [9]

O=C(c1ccco1)N1CCNCC1
not listed: [15] | [16]
inactive: all other assays above

CC(C)NC(=O)c1ccccc1N
not listed: [1] | [13] | [14] | [15] | [16]
inactive: all other assays above

CC1(C)CC(O)CC(C)(C)N1[O]
not listed: [1] | [13] | [14] | [15] | [16]
inactive: all other assays above

COc1ccc(CN(CCN(C)C)c2ncccn2)cc1
not listed: [11] | [12] | [13] | [14] | [15] | [16]
inactive: all other assays above

CCC(C)CCCC(C)(C)O (configuration not stated)
inactive: [2] | [3] | [4] | [5] | [6] | [7] | [8] | [9]

CC(C)(C)N
not listed: [1] | [10] | [13] | [14] | [15] | [16]
inactive: all other assays above

c1ccc(CCNc2nc(-c3ccccc3)cs2)cc1
active: [5] 2.11 µM | [7] 3.47 µM | [12] 7.5 µM
not listed: [13] | [14] | [15] | [16]
inactive: all other assays above

C1=COCCC1
inactive: [2] | [3] | [4] | [5] | [6] | [7] | [8]

O=C(NC1CCN(CCc2c[nH]c3ccccc23)CC1)c1ccccc1
not listed: [13] | [14] | [15] | [16]
inactive: all other assays above

O=C(OC1C[C@H]2CC[C@@H](C1)[N+]21CCCC1)C(O)(c1ccccc1)c1ccccc1 (some centres not stated)
not listed: [13] | [14] | [15] | [16]
inactive: all other assays above

Cc1ccc(Cl)c(OCC(O)CNC(C)(C)C)c1 (configuration not stated)
not listed: [11] | [12] | [13] | [14] | [15] | [16]
inactive: all other assays above

CC(Cc1ccccc1)(NC(=O)CN)c1ccccc1 (configuration not stated)
inactive: [1] | [2] | [3] | [4] | [5] | [6] | [7] | [8] | [9]

CC(CC(C#N)(c1ccccc1)C(C)C)N(C)C (configuration not stated)
not listed: [9] | [14] | [15] | [16]
inactive: all other assays above

OCCc1ccncc1
not listed: [10] | [11] | [12] | [14] | [15] | [16]
inactive: all other assays above

CCc1c(C)[nH]c2c1C(=O)C(CN1CCOCC1)CC2 (configuration not stated)
not listed: [11] | [12] | [13] | [14]
inactive: all other assays above

O=C(c1ccc(Cl)cc1)c1ccc(Cl)cc1
inactive: [2] | [3] | [4] | [5] | [6] | [7] | [8] | [9] | [11]

C=CC(=O)OCCCCCCCCCC
not listed: [9] | [14] | [15] | [16]
inactive: all other assays above

Cc1cc(C)c(C)c(O)c1
not listed: [15] | [16]
inactive: all other assays above

CCCc1ccc(OC)cc1
inactive: [2] | [3] | [4] | [5] | [6] | [7] | [8] | [9]
